Here are results for 40 molecules from ChEMBL document CHEMBL1157539, “Thousands of chemical starting points for antimalarial lead identification” (Nature, 2010).

Molecules are shown by their SMILES.

The test system of this assay is HepG2. Put plainly: GSK_TCMDC: Percent inhibition of human HepG2 cell line. Test compounds present at 10uM. The class given is functional.
Take `CCOc1c(CNCCCNc2cc(O)c3ccccc3n2)cc(I)cc1OC`: the Inhibition is given as 0%.
In the case of `Cc1nc(N)nc(N)c1-c1ccc(Br)cc1`, the Inhibition is 46%.
The molecule `COc1ccc2nc(-c3ccccc3)cc(NCCCNc3cc(-c4ccccc4)nc4ccc(OC)cc34)c2c1.Cl` returned an Inhibition of 100%.
Then `Cc1c2c(nn1-c1ccccc1)C(c1ccccc1)N(c1ccccc1)C2=O` (stereo not given), with 42%.
Molecule `O=C(O)C(F)(F)F.OC1CCCN(Cc2cccc(-c3ccc(-c4nc5ccccc5[nH]4)cc3)c2)C1` (stereo not given) gave an Inhibition of 25%.
Then `O=C(/C=C/c1ccc(Cl)c(Cl)c1)NCCCCCN1CCC(n2c(=O)[nH]c3ccccc32)CC1`, with 38%; and `Nc1nc(N)c2c(ccc3ccccc32)n1`, with 60%; and `CSc1c(CNCCCNc2cc(=O)c3ccccc3[nH]2)[nH]c2ccccc12`, with 0%.
`Cn1nc(-c2ccc(Cl)cc2)c2cc(C(=O)NCCN3CCOCC3)sc21` showed an Inhibition of 21%.
Then `CC(=O)N1N=C(c2ccc(Cl)cc2)Sc2c1nc(-c1ccccc1)n2C(C)=O`, with 0%; and `Cc1cccc2nc(-c3ccc(-c4cccc(NC(=O)c5cncn5C)c4)s3)[nH]c12`, with 13%; and `CC1(C)N=C(N)N=C(N)N1c1cccc(I)c1.Cl`, with 68%.
The figure for `CC(C)n1c(C2CCN(CC3CCN(C(=O)/C=C/c4ccc(Cl)c(Cl)c4)CC3)CC2)nc2ccccc21` is 36%; for `Cc1ccc(C(=O)Nc2ccc(F)cc2)cc1-c1nc(NC2CC(C)(C)NC(C)(C)C2)nc2c1ccc(=O)n2-c1c(F)cccc1F` it is 16%; for `Br.Cc1cc(C)c(C)c(OCCCON2C(=N)N=C(N)NC2(C)C)c1C` it is 64%.
Then `O=C(Nc1cccc(C(F)(F)F)c1)c1cccc2nc(C(F)(F)F)[nH]c12`, with 81%; and `O=C(Nc1ccc(C(F)(F)F)cc1)NC1CCN(c2ccnc3ccccc23)CC1.O=C(O)C(F)(F)F`, with 46%; and `Cc1cc(N[C@@H](CC(C)C)C(=O)NC2CCCC2)nc(NCCc2ccc(F)cc2)n1.O=C(O)C(F)(F)F`, with 15%.
Turning to `COc1ccc(CNC2CCN(C)CC2)cc1-c1ccc(S(=O)(=O)NC2CCC2)c(C)c1.O=C(O)C(F)(F)F`, the Inhibition is recorded as 24%.
The figure for `Br.CCCCCCCNCCNc1cc(C)nc2ccccc12` is 58%; for `COc1ccc(-c2cccc(NC(=O)c3cccc(C#N)c3)c2)cc1CN1CCCC1.O=C(O)C(F)(F)F` it is 28%; for `CN(C)CCN(C)Cc1ccc(-c2ccc3c(Nc4ccc(Oc5ccccn5)cc4)ccnc3c2)o1` it is 16%.
Then `O=C(Nc1ccc(F)cc1)N1CCCN(c2ccnc3cc(Cl)ccc23)CC1.O=C(O)C(F)(F)F`, with 7%.
Then `OC1(c2ccccc2)c2cc(Cl)ccc2OC1c1nc2c(Cl)ccc(Cl)c2o1` (stereo not given), with 7%.
`COc1cc(OC)cc(-c2nn(-c3ccc([N+](=O)[O-])cc3Cl)c(=S)n2CC2CCCO2)c1` (stereo not given) showed an Inhibition of 5%.
`Cc1cccc2nc(-c3cccc(-c4cccc(NC(=O)CC5NC(=O)c6ccccc65)c4)c3)[nH]c12` (stereo not given): the Inhibition came out at 8%.
The figure for `c1cncc(NCc2ccc(-c3cc4ccncc4cc3OC3CCNCC3)s2)c1` is 4%.
As to `CCOC(=O)c1ccc(N(CCCN(CCCN(c2ccc(C(=O)OCC)cc2)S(=O)(=O)c2ccc(C)cc2)CCc2ccc(O)cc2)S(=O)(=O)c2ccc(C)cc2)cc1`, the Inhibition worked out at 0%.
Then `N#Cc1ccc(-c2ccc(C(=O)NC3CCN(CCN4CCC(c5cn(CCO)c6ccccc56)CC4)CC3)cc2)cc1`, with 30%; and `CC(CCCCC(=O)Nc1ccc(C(F)(F)F)cc1)NCC(O)c1cccc(Cl)c1` (stereo not given), with 51%; and `COC(=O)C(NC(=O)NC1CCN(c2ccnc(Nc3ccc(F)cc3)n2)C1)c1ccccc1` (stereo not given), with 11%.
On to `COc1cc(C(=O)NCCCN2CCN(c3cccc(Cl)c3)CC2)ccc1-c1nc2cc(Cl)c(F)cc2[nH]1`, for which the Inhibition is listed as 15%.
Then `O=C(/C=C/c1ccc(Cl)cc1)NCCCCCN1CCN(C(=O)C=Cc2ccc(Cl)c(Cl)c2)CC1.O=C(O)C(F)(F)F`, with 30%; and `Cc1[nH]c(C)c(-c2ccc(-c3cccc(OC(F)(F)F)c3)nc2)c(=O)c1Cl`, with 30%.
The figure for `Cc1cc(-c2cnc(N)c(-c3ccc(N4CCN(C)CC4)nc3)c2)cc(C)c1O` is 0%.
For the molecule `Cc1cccc2nc(-c3cccc(-c4ccc(C(=O)N5CCCCC5C(C)O)cc4)c3)[nH]c12` (stereo not given), the Inhibition worked out at 26%.
As for `CCOC(=O)CC[C@H](NC(=O)c1ccc(NS(=O)(=O)c2ccc(-c3cnc(N)[nH]c3=O)cc2)cc1)C(=O)OCC`, the Inhibition is reported as 5%.
`Cc1[nH]c(C)c(-c2ccc(CCc3ccc(F)cc3F)cc2)c(=O)c1Cl`: the Inhibition came out at 5%.
The figure for `CCN(CC)CCNc1c2ccc(Cl)cc2nc2ccc(OC)nc12.Cl` is 20%; for `Cc1ccc(C(=O)Nc2cccc(-c3ccc(N4CCN(C)CC4)nn3)c2)cc1[N+](=O)[O-]` it is 32%.

One may read the Inhibition as the relative decrease from the control value, in per cent. Low readings indicate little suppression, high ones strong suppression.
